# Experimental data as given in the supplement of paper PMC8728848.
# Shown is part of a subset that was picked to be rich in the strongest signals.
# B1: Epa20 (Candida glabrata) (protein)
# chain: MGSSHHHHHHSSGLVPRGSHMASSNIPNNYPLGCSNKYSGHLPGLKMELYSYNYVNPRHPDPQNPGKLDQLYDPNLLGTYECFDSSYKDINYPRVGYKSKTLIGRSDGVSGILNFNFVPPWGCMPQKGQLPPAYNFKSNITLSNFTMILFGYFKPKISGNHIFSLHGDDLIYLNFGAGNAFDCCRQESSADNFGNYQAFSLWGINWEKKTLTVYLDMNTYYPIRIFYNNRDYQAIFNFSFKTEFDSSPVIDFQDYFFFLRDIDGGCPGEV
# Key:
# Assay in all cases: glycan array binding signal (z-score within array); higher = stronger binding
# Settings in all cases: glycan notation: IUPAC condensed, linker removed
# [1] = molecular target: Fuc(a1-2)Gal(b1-3)GalNAc(a1-3)[Fuc(a1-2)]Gal(b1-4)GlcNAc
# Summary of the method: (§1)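 The Consortium for Functional Glycomics database supplied 3228 glycan arrays, of which those lacking an available protein sequence were dropped. The binding signal, a within-array Z-score, was averaged across arrays of the same protein sequence and across linkers. Negative scores can be read as non-binding.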
# [2] = molecular target: Fuc(a1-2)Gal(b1-4)Fuc(a1-3)]GlcNAc(b1-2)Man(a1-3)[Fuc(a1-2)Gal(b1-4)[Fuc(a1-3)]GlcNAc(b1-2)Man(a1-6)]Man(b1-4)GlcNAc(b1-4)GlcNAc
# Summary of the method: as §1
# [3] = molecular target: Fuc(a1-2)Gal(b1-4)GlcNAc(b1-2)Man(a1-3)[Fuc(a1-2)Gal(b1-4)GlcNAc(b1-2)Man(a1-6)]Man(b1-4)GlcNAc(b1-4)[Fuc(a1-6)]GlcNAc
# Summary of the method: as §1
# [4] = molecular target: Fuc(a1-2)Gal(b1-4)GlcNAc(b1-3)GalNAc
# Summary of the method: as §1
# [5] = molecular target: Fuc(a1-2)Gal(b1-4)[Fuc(a1-3)]GlcNAc(b1-3)GalNAc
# Summary of the method: as §1
# [6] = molecular target: Fuc(a1-2)[Gal(a1-3)]Gal(b1-3)GalNAc(b1-3)Gal(a1-4)Gal(b1-4)Glc
# Summary of the method: as §1
# [7] = molecular target: Fuc(a1-2)[GalNAc(a1-3)]Gal
# Summary of the method: as §1
# [8] = molecular target: Fuc(a1-2)[GalNAc(a1-3)]Gal(b1-4)[Fuc(a1-3)]GlcNAc(b1-3)GalNAc
# Summary of the method: as §1
# [9] = molecular target: Fuc(a1-3)[Gal(b1-4)]GlcNAc(b1-2)Man(a1-3)[Fuc(a1-3)[Gal(b1-4)]GlcNAc(b1-2)Man(a1-6)]Man(b1-4)GlcNAc(b1-4)[Fuc(a1-6)]GlcNAc
# Summary of the method: as §1
# Gal(b1-2)Gal = molecular target: Gal(b1-2)Gal
# Summary of the method: as §1
# Gal(b1-3)GlcNAc = molecular target: Gal(b1-3)GlcNAc
# Summary of the method: as §1
# Gal(b1-3)GlcNAc(b1-2)Man = molecular target: Gal(b1-3)GlcNAc(b1-2)Man
# Summary of the method: as §1
# [10] = molecular target: Gal(b1-3)GlcNAc(b1-2)Man(a1-3)[Gal(b1-3)GlcNAc(b1-2)Man(a1-6)]Man(b1-4)GlcNAc(b1-4)GlcNAc
# Summary of the method: as §1
# [11] = molecular target: Gal(b1-3)GlcNAc(b1-3)Gal(b1-4)Glc
# Summary of the method: as §1
# [12] = molecular target: Gal(b1-3)[Fuc(a1-4)]GlcNAc(b1-3)Gal(b1-3)[Fuc(a1-4)]GlcNAc
# Summary of the method: as §1
# Gal(b1-4)GlcNAc(b1-2)Man = molecular target: Gal(b1-4)GlcNAc(b1-2)Man
# Summary of the method: as §1
# [13] = molecular target: Gal(b1-4)GlcNAc(b1-2)Man(a1-3)[Gal(b1-4)GlcNAc(b1-2)Man(a1-6)]Man(b1-4)GlcNAc(b1-4)GlcNAc
# Summary of the method: as §1
# [14] = molecular target: Gal(b1-4)GlcNAc(b1-2)[Gal(b1-4)GlcNAc(b1-6)]Man(a1-6)[GlcNAc(b1-4)][Gal(b1-4)GlcNAc(b1-2)Man(a1-3)]Man(b1-4)GlcNAc(b1-4)GlcNAc
# Summary of the method: as §1
# [15] = molecular target: Gal(b1-4)GlcNAc(b1-3)Gal(b1-4)GlcNAc
# Summary of the method: as §1
# [16] = molecular target: Gal(b1-4)GlcNAc(b1-3)Gal(b1-4)GlcNAc(b1-3)Gal(b1-4)GlcNAc(b1-2)Man(a1-3)[Gal(b1-4)GlcNAc(b1-3)Gal(b1-4)GlcNAc(b1-3)Gal(b1-4)GlcNAc(b1-2)Man(a1-6)]Man(b1-4)GlcNAc(b1-4)GlcNAc
# Summary of the method: as §1
# [17] = molecular target: Gal(b1-4)GlcNAc(b1-3)Gal(b1-4)GlcNAc(b1-3)Gal(b1-4)GlcNAc(b1-3)Gal(b1-4)GlcNAc(b1-3)Gal(b1-4)GlcNAc(b1-2)Man(a1-3)[Gal(b1-4)GlcNAc(b1-3)Gal(b1-4)GlcNAc(b1-3)Gal(b1-4)GlcNAc(b1-3)Gal(b1-4)GlcNAc(b1-3)Gal(b1-4)GlcNAc(b1-2)Man(a1-6)]Man(b1-4)GlcNAc(b1-4)[Fuc(a1-6)]GlcNAc
# Summary of the method: as §1
# Gal3S(b1-3)GlcNAc = molecular target: Gal3S(b1-3)GlcNAc
# Summary of the method: as §1
# [18] = molecular target: Gal3S(b1-3)[Fuc(a1-4)]GlcNAc
# Summary of the method: as §1
# Gal6S(b1-4)GlcNAc6S = molecular target: Gal6S(b1-4)GlcNAc6S
# Summary of the method: as §1
# [19] = molecular target: GlcNAc(a1-4)Gal(b1-4)GlcNAc(b1-3)Gal(b1-4)[Fuc(a1-3)]GlcNAc(b1-3)Gal(b1-4)[Fuc(a1-3)]GlcNAc
# Summary of the method: as §1
# [20] = molecular target: GlcNAc(b1-2)[GlcNAc(b1-4)]Man(a1-3)[GlcNAc(b1-2)Man(a1-6)]Man(b1-4)GlcNAc(b1-4)GlcNAc
# Summary of the method: as §1
# [21] = molecular target: GlcNAc(b1-3)Gal(b1-4)GlcNAc(b1-3)[GlcNAc(b1-3)Gal(b1-4)GlcNAc(b1-3)]GalNAc
# Summary of the method: as §1
# [22] = molecular target: Kdn(a2-3)Gal(b1-4)[Fuc(a1-3)]GlcNAc
# Summary of the method: as §1
# [23] = molecular target: Neu5Ac(a2-3)Gal(b1-3)GlcNAc(b1-3)Gal(b1-3)GlcNAc
# Summary of the method: as §1
# [24] = molecular target: Neu5Ac(a2-3)Gal(b1-3)[Neu5Ac(a2-6)]GlcNAc(b1-3)[Fuc(a1-3)[Gal(b1-4)]GlcNAc(b1-6)]Gal(b1-4)Glc
# Summary of the method: as §1
# [25] = molecular target: Neu5Ac(a2-3)Gal(b1-4)GlcNAc(b1-2)Man(a1-3)[Neu5Ac(a2-6)Gal(b1-4)GlcNAc(b1-2)Man(a1-6)]Man(b1-4)GlcNAc(b1-4)GlcNAc
# Summary of the method: as §1
# [26] = molecular target: Neu5Ac(a2-3)Gal(b1-4)GlcNAc(b1-3)Gal(b1-3)GlcNAc
# Summary of the method: as §1
# [27] = molecular target: Neu5Ac(a2-3)Gal(b1-4)GlcNAc(b1-3)Gal(b1-4)GlcNAc(b1-3)Gal(b1-4)GlcNAc(b1-2)Man(a1-3)[Neu5Ac(a2-3)Gal(b1-4)GlcNAc(b1-3)Gal(b1-4)GlcNAc(b1-3)Gal(b1-4)GlcNAc(b1-2)Man(a1-6)]GalNAc
# Summary of the method: as §1
# [28] = molecular target: Neu5Ac(a2-3)Gal(b1-4)GlcNAc(b1-3)Gal(b1-4)GlcNAc(b1-3)[Neu5Ac(a2-3)Gal(b1-4)GlcNAc(b1-3)Gal(b1-4)GlcNAc(b1-6)]GalNAc
# Summary of the method: as §1
# [29] = molecular target: Neu5Ac(a2-3)Gal(b1-4)GlcNAc(b1-3)[Neu5Ac(a2-3)Gal(b1-4)GlcNAc(b1-6)]GalNAc
# Summary of the method: as §1
# [30] = molecular target: Neu5Ac(a2-3)Gal(b1-4)[Fuc(a1-3)]GlcNAc(b1-3)GalNAc
# Summary of the method: as §1
# [31] = molecular target: Neu5Ac(a2-6)Gal(b1-4)GlcNAc(b1-2)Man(a1-3)[GlcNAc(b1-4)][Neu5Ac(a2-6)Gal(b1-4)GlcNAc(b1-2)Man(a1-6)]Man(b1-4)GlcNAc(b1-4)GlcNAc
# Summary of the method: as §1
# [32] = molecular target: Neu5Ac(a2-6)Gal(b1-4)GlcNAc(b1-2)Man(a1-3)[Man(a1-6)]Man(b1-4)GlcNAc(b1-4)GlcNAc
# Summary of the method: as §1
# [33] = molecular target: Neu5Ac(a2-6)Gal(b1-4)GlcNAc(b1-2)Man(a1-6)Man(b1-4)GlcNAc(b1-4)GlcNAc
# Summary of the method: as §1
# [34] = molecular target: Neu5Ac(a2-6)Gal(b1-4)GlcNAc(b1-3)Gal(b1-4)GlcNAc(b1-3)Gal(b1-4)GlcNAc(b1-2)Man(a1-3)[Neu5Ac(a2-6)Gal(b1-4)GlcNAc(b1-3)Gal(b1-4)GlcNAc(b1-3)Gal(b1-4)GlcNAc(b1-2)Man(a1-6)]GalNAc
# Summary of the method: as §1
binder,measurement,setting,value
B1,glycan array binding signal (z-score),[1],-0.278
same,glycan array binding signal (z-score),[2],3.16
same,glycan array binding signal (z-score),[3],-0.005
same,glycan array binding signal (z-score),[4],-0.072
same,glycan array binding signal (z-score),[5],4.96
same,glycan array binding signal (z-score),[6],-0.067
same,glycan array binding signal (z-score),[7],-0.452
same,glycan array binding signal (z-score),[8],3.14
same,glycan array binding signal (z-score),[9],0.822
same,glycan array binding signal (z-score),Gal(b1-2)Gal,-0.763
same,glycan array binding signal (z-score),Gal(b1-3)GlcNAc,-0.446
same,glycan array binding signal (z-score),Gal(b1-3)GlcNAc(b1-2)Man,0.049
same,glycan array binding signal (z-score),[10],0.704
same,glycan array binding signal (z-score),[11],-0.669
same,glycan array binding signal (z-score),[12],-0.28
same,glycan array binding signal (z-score),Gal(b1-4)GlcNAc(b1-2)Man,-0.114
same,glycan array binding signal (z-score),[13],-0.534
same,glycan array binding signal (z-score),[14],-0.48
same,glycan array binding signal (z-score),[15],-0.384
same,glycan array binding signal (z-score),[16],3.18
same,glycan array binding signal (z-score),[17],6.07
same,glycan array binding signal (z-score),Gal3S(b1-3)GlcNAc,-0.241
same,glycan array binding signal (z-score),[18],0.569
same,glycan array binding signal (z-score),Gal6S(b1-4)GlcNAc6S,0.939
same,glycan array binding signal (z-score),[19],0.435
same,glycan array binding signal (z-score),[20],-0.31
same,glycan array binding signal (z-score),[21],0.532
same,glycan array binding signal (z-score),[22],0.229
same,glycan array binding signal (z-score),[23],-0.76
same,glycan array binding signal (z-score),[24],2.49
same,glycan array binding signal (z-score),[25],-0.493
same,glycan array binding signal (z-score),[26],-0.463
same,glycan array binding signal (z-score),[27],2.75
same,glycan array binding signal (z-score),[28],4.06
same,glycan array binding signal (z-score),[29],2.82
same,glycan array binding signal (z-score),[30],2.98
same,glycan array binding signal (z-score),[31],-0.397
same,glycan array binding signal (z-score),[32],0.402
same,glycan array binding signal (z-score),[33],-0.108
same,glycan array binding signal (z-score),[34],3.97
